Data taken from PubChem BioAssay (NCI).
Values joined by “and” are separate entries in the source; they are usually repeats but may differ in a detail not shown here. Identical values can stand only once. This is part of a sample that, as a whole, favours compounds with a hit. Of some 83,000 tested, about 20% had one in any assay.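 Method: cells in 96-well plates; compound added at one concentration; 48 h incubation; percent growth measured; values under 10 scored active.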 Values without a mark were called inactive.

System: KM12 colon
Test: NCI-60 one-dose screen, 48 h (100 = growth as untreated, 0 = no growth, -100 = all killed)
Conditions: 10 µM unless noted

Row | SMILES | growth
1 | CCc1cc(C)cc(O)c1 | 114%
2 | NN1CCOC(c2ccccc2)C1 (stereo not drawn) | 101%
3 | ClCCOCCOc1ccc(C2CCCCC2)cc1 | 110%
4 | O=c1n(CC2CO2)c(=O)n(CC2CO2)c(=O)n1CC1CO1 (stereo not drawn) | 90.3%
5 | Cc1ccc(S(=O)(=O)c2ccccc2)cc1 | 25.5%
6 | O=C(/C=C/c1ccccc1)c1ccccc1 | 33.3%
7 | Cc1cc(-c2ccc(N=Nc3ccc4c(S(=O)(=O)O)cc(S(=O)(=O)O)c(N)c4c3O)c(C)c2)ccc1N=Nc1ccc2c(S(=O)(=O)O)cc(S(=O)(=O)O)c(N)c2c1O | 94.7%
8 | c1ccc(CNCCNCc2ccccc2)cc1 | 120%
9 | Cc1cc2ccccc2cn1 | 106% and 108%
10 | OC1COC(OCc2ccccc2)C(O)C1O (stereo not drawn) | 105%
11 | CCCCCCCCCCCCCCCc1ccc(N)c(OC2OC(CO)C(O)C(O)C2O)c1 (stereo not drawn) | 100%
12 | O=C(O)CCCl | 106%
13 | C#CCOC(=O)Nc1ccccc1 | 110%
14 | CC(C)C(C)(C)c1ccc(O)cc1 | 107%
15 | Cc1cc(-c2cc(C)c(O)c(C)c2)cc(C)c1O | 72.6%
16 | CC1(C)COC(=S)N1 | 112%
17 | CCOC(=O)c1c(C)cc(=O)oc1C | 110%
18 | CC[C@H](CC[C@@H](C)[C@H]1CC[C@H]2[C@@H]3CC=C4C[C@@H](O)CC[C@]4(C)[C@H]3CC[C@]12C)C(C)C | 106% and 98.6%
